# Results from PubChem BioAssay AID1159580 (chemical genetic matrix, 2015).
# The whole screen tested about 5,500 compounds, of which about 2,000 (36%) were called active. About 18% were inconclusive and are not listed. The list shows a part of the results. Unmarked numbers belong to inactive results. No stated cut-off is given here; in the data, active means normalized growth mostly below about 0.91 (no sharp cut-off); inconclusive means no clear call, values can overlap the other calls; inactive means mostly above about 0.92.
# Test: chemical genetic growth profiling, strain panel (AID 1159580);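 further: tested at 20 µM; growth read once vehicle control cultures reached saturation at 30 °C; 1 = growth at the plate median or of vehicle wells; lower values mean less growth of the strain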
# Details: growth OD
# [1] = S. cerevisiae deletion strains, locus YBR021W, strain FUR4, active compounds read low
# [2] = S. cerevisiae deletion strains, locus YBR229C, strain ROT2, active compounds read low
# [3] = S. cerevisiae deletion strains, locus YCL029C, strain bik1, active compounds read low
# [4] = S. cerevisiae deletion strains, locus YDL035C, strain GPR1, active compounds read low
# [5] = S. cerevisiae deletion strains, locus YDL074C, strain BRE1, active compounds read low
# [6] = S. cerevisiae deletion strains, locus YDL101C, strain DUN1, active compounds read low
# [7] = S. cerevisiae deletion strains, locus YDL185W, strain tfp1, active compounds read low
# [8] = S. cerevisiae deletion strains, locus YDL192W, strain arf1, active compounds read low
# [9] = S. cerevisiae deletion strains, locus YDR101C, strain arx1, active compounds read low
# [10] = S. cerevisiae deletion strains, locus YDR162C, strain NBP2, active compounds read low
# [11] = S. cerevisiae deletion strains, locus YDR318W, strain mcm21, active compounds read low
# [12] = S. cerevisiae deletion strains, locus YDR388W, active compounds read low
# [13] = S. cerevisiae deletion strains, locus YDR502C, strain sam2, active compounds read low
# [14] = S. cerevisiae deletion strains, locus YEL061C, strain CIN8, active compounds read low
# [15] = S. cerevisiae deletion strains, locus YER110C, active compounds read low
# [16] = S. cerevisiae deletion strains, locus YER167W, strain BCK2, active compounds read low
# [17] = S. cerevisiae deletion strains, locus YGL078C, strain dbp3, active compounds read low
# [18] = S. cerevisiae deletion strains, locus YGL086W, strain mad1, active compounds read low
# [19] = S. cerevisiae deletion strains, locus YGL248W, strain PDE1, active compounds read low
# [20] = S. cerevisiae deletion strains, locus YGR135W, strain pre9, active compounds read low
# [21] = S. cerevisiae deletion strains, locus YGR252W, strain gcn5, active compounds read low
# [22] = S. cerevisiae deletion strains, locus YHR079C, strain IRE1 (second series), active compounds read low
# [23] = S. cerevisiae deletion strains, locus YHR094C, strain hxt1, active compounds read low
# [24] = S. cerevisiae deletion strains, locus YHR129C, strain ARP1, active compounds read low
# [25] = S. cerevisiae deletion strains, locus YHR200W, strain rpn10, active compounds read low
# [26] = S. cerevisiae deletion strains, locus YIL066C, strain RNR3, active compounds read low
# [27] = S. cerevisiae deletion strains, locus YIL073C, strain SPO22, active compounds read low
# [28] = S. cerevisiae deletion strains, locus YIL125W, strain kgd1, active compounds read low
# [29] = S. cerevisiae deletion strains, locus YIR030C, strain dcg1, active compounds read low
# [30] = S. cerevisiae deletion strains, locus YJL095W, strain BCK1, active compounds read low
# [31] = S. cerevisiae deletion strains, locus YJL134W, strain LCB3, active compounds read low
# [32] = S. cerevisiae deletion strains, locus YJL168C, strain set2, active compounds read low
# [33] = S. cerevisiae deletion strains, locus YJL187C, strain SWE1 (second series), active compounds read low
# [34] = S. cerevisiae deletion strains, locus YJR043C, strain POL32, active compounds read low
# [35] = S. cerevisiae deletion strains, locus YKL009W, strain mrt4, active compounds read low
# [36] = S. cerevisiae deletion strains, locus YKL068W, active compounds read low
# [37] = S. cerevisiae deletion strains, locus YKL085W, strain MDH1 (second series), active compounds read low
# [38] = S. cerevisiae deletion strains, locus YKL085W, strain MDH1, active compounds read low
# [39] = S. cerevisiae deletion strains, locus YKL190W, strain CNB1, active compounds read low
# [40] = S. cerevisiae deletion strains, locus YKR001C, strain vps1, active compounds read low
# [41] = S. cerevisiae deletion strains, locus YLR039C, strain RIC1, active compounds read low
# [42] = S. cerevisiae deletion strains, locus YLR058C, strain SHM2, active compounds read low
# [43] = S. cerevisiae deletion strains, locus YLR102C, strain apc9, active compounds read low
# [44] = S. cerevisiae deletion strains, locus YLR262C, strain YPT6, active compounds read low
# [45] = S. cerevisiae deletion strains, locus YLR268W, strain sec22, active compounds read low
# [46] = S. cerevisiae deletion strains, locus YLR330W, strain CHS5, active compounds read low
# [47] = S. cerevisiae deletion strains, locus YLR371W, strain rom2, active compounds read low
# [48] = S. cerevisiae deletion strains, locus YLR418C, strain cdc73, active compounds read low
# [49] = S. cerevisiae deletion strains, locus YML016C, strain PPZ1, active compounds read low
# [50] = S. cerevisiae deletion strains, locus YML032C, strain rad52, active compounds read low
# [51] = S. cerevisiae deletion strains, locus YML124C, strain tub3, active compounds read low
# [52] = S. cerevisiae deletion strains, locus YMR078C, strain ctf18, active compounds read low
# [53] = S. cerevisiae deletion strains, locus YMR223W, strain ubp8, active compounds read low
# [54] = S. cerevisiae deletion strains, locus YMR263W, strain SAP30, active compounds read low
# [55] = S. cerevisiae deletion strains, locus YMR307W, strain GAS1, active compounds read low
# [56] = S. cerevisiae deletion strains, locus YNL067W, strain RPL9B, active compounds read low
# [57] = S. cerevisiae deletion strains, locus YNL128W, strain TEP1, active compounds read low
# [58] = S. cerevisiae deletion strains, locus YNL153C, strain GIM3, active compounds read low
# [59] = S. cerevisiae deletion strains, locus YNL233W, strain BNI4, active compounds read low
# [60] = S. cerevisiae deletion strains, locus YNL250W, strain rad50, active compounds read low
# [61] = S. cerevisiae deletion strains, locus YNL271C, strain bni1, active compounds read low
# [62] = S. cerevisiae deletion strains, locus YNL298W, strain CLA4, active compounds read low
# [63] = S. cerevisiae deletion strains, locus YNL307C, strain MCK1, active compounds read low
# [64] = S. cerevisiae deletion strains, locus YNR052C, strain pop2, active compounds read low
# [65] = S. cerevisiae deletion strains, locus YOL012C, strain htz1
# [66] = S. cerevisiae deletion strains, locus YOL147C, strain pex11, active compounds read low
# [67] = S. cerevisiae deletion strains, locus YOR061W, strain CKA2, active compounds read low
# [68] = S. cerevisiae deletion strains, locus YOR069W, strain VPS5, active compounds read low
# [69] = S. cerevisiae deletion strains, locus YOR136W, strain idh2, active compounds read low
# [70] = S. cerevisiae deletion strains, locus YOR144C, strain elg1, active compounds read low
# [71] = S. cerevisiae deletion strains, locus YOR184W, strain ser1, active compounds read low
# [72] = S. cerevisiae deletion strains, locus YOR316C, strain cot1, active compounds read low
# [73] = S. cerevisiae deletion strains, locus YPR119W, strain clb2, active compounds read low
# [74] = S. cerevisiae deletion strains, locus YPR141C, strain kar3, active compounds read low
# [75] = S. cerevisiae deletion strains, locus YPR163C, strain tif3, active compounds read low
# [76] = S. cerevisiae deletion strains, locus YPR167C, strain met16, active compounds read low
# [77] = S. cerevisiae deletion strains, strain wtn01, active compounds read low
# [78] = S. cerevisiae strains, strain wild type, active compounds read low
compound,measurement,setting,value
COc1cc(C)c2c(=O)c3c(O)cc(O)cc3oc2c1,normalized growth,[1],0.936
same,normalized growth,[2],0.975
same,normalized growth,[3],0.95
same,normalized growth,[4],0.994
same,normalized growth,[5],0.95
same,normalized growth,[6],0.974
same,normalized growth,[7],0.955
same,normalized growth,[8],0.891 (active)
same,normalized growth,[9],0.943
same,normalized growth,[10],0.967
same,normalized growth,[11],0.906 (active)
same,normalized growth,[12],0.941
same,normalized growth,[13],0.92 (active)
same,normalized growth,[14],1.02
same,normalized growth,[15],0.948
same,normalized growth,[16],0.983
same,normalized growth,[17],0.946
same,normalized growth,[18],0.904 (active)
same,normalized growth,[19],0.934
same,normalized growth,[20],0.93
same,normalized growth,[21],0.764 (active)
same,normalized growth,[22],0.925 (active)
same,normalized growth,[23],0.961
same,normalized growth,[24],0.995
same,normalized growth,[25],0.904 (active)
same,normalized growth,[26],0.986
same,normalized growth,[27],0.923
same,normalized growth,[28],0.957
same,normalized growth,[29],0.953
same,normalized growth,[30],0.829
same,normalized growth,[31],0.981
same,normalized growth,[32],0.975
same,normalized growth,[33],0.953
same,normalized growth,[34],0.979
same,normalized growth,[35],0.911
same,normalized growth,[36],0.971
same,normalized growth,[37],0.952
same,normalized growth,[38],0.952
same,normalized growth,[39],1
same,normalized growth,[40],0.871 (active)
same,normalized growth,[41],0.865
same,normalized growth,[42],0.941
same,normalized growth,[43],0.969
same,normalized growth,[44],0.846
same,normalized growth,[45],0.941
same,normalized growth,[46],0.973
same,normalized growth,[47],0.936
same,normalized growth,[48],0.815 (active)
same,normalized growth,[49],0.974
same,normalized growth,[50],0.829 (active)
same,normalized growth,[51],0.967
same,normalized growth,[52],0.954
same,normalized growth,[53],0.884 (active)
same,normalized growth,[54],0.979
same,normalized growth,[55],0.752
same,normalized growth,[56],0.992
same,normalized growth,[57],0.985
same,normalized growth,[58],0.989
same,normalized growth,[59],0.86 (active)
same,normalized growth,[60],0.889 (active)
same,normalized growth,[61],0.953
same,normalized growth,[62],0.962
same,normalized growth,[63],0.868 (active)
same,normalized growth,[64],0.933
same,normalized growth,[65],0.866
same,normalized growth,[66],0.923 (active)
same,normalized growth,[67],0.982
same,normalized growth,[68],0.997
same,normalized growth,[69],0.925
same,normalized growth,[70],0.954
same,normalized growth,[71],0.918
same,normalized growth,[72],0.96
same,normalized growth,[73],0.956
same,normalized growth,[74],0.958
same,normalized growth,[75],0.896 (active)
same,normalized growth,[76],0.883 (active)
same,normalized growth,[77],0.919
same,normalized growth,[78],0.932
COc1cc(C)c2c(=O)c3c(O)cc(OC)cc3oc2c1,normalized growth,"S. cerevisiae deletion strains, locus YAL013W, strain DEP1, active compounds read low",1.01
same,normalized growth,[1],0.968
same,normalized growth,[2],1.02
same,normalized growth,[3],0.991
same,normalized growth,[4],1.01
same,normalized growth,[5],1.02
same,normalized growth,[6],1.02
same,normalized growth,"S. cerevisiae deletion strains, locus YDL134C, strain PPH21, active compounds read low",1.01
same,normalized growth,[7],0.991
same,normalized growth,[8],0.986
same,normalized growth,[9],0.981
same,normalized growth,"S. cerevisiae deletion strains, locus YDR150W, strain NUM1, active compounds read low",1.02
same,normalized growth,[10],1.02
same,normalized growth,[11],0.986
same,normalized growth,[12],0.981
same,normalized growth,[13],0.982
same,normalized growth,[14],1.01
same,normalized growth,[15],0.977
same,normalized growth,"S. cerevisiae deletion strains, locus YER155C, strain BEM2, active compounds read low",1
same,normalized growth,[16],1.01
same,normalized growth,[17],0.976
same,normalized growth,[18],0.982
same,normalized growth,[19],1.02
same,normalized growth,"S. cerevisiae deletion strains, locus YGR078C, strain PAC10, active compounds read low",1
same,normalized growth,[20],0.977
same,normalized growth,"S. cerevisiae deletion strains, locus YGR229C, strain SMI1, active compounds read low",0.996
same,normalized growth,[21],0.929
same,normalized growth,"S. cerevisiae deletion strains, locus YHR030C, strain SLT2, active compounds read low",1.01
same,normalized growth,[22],0.977
same,normalized growth,[23],0.991
same,normalized growth,[24],1.01
same,normalized growth,[25],0.975
same,normalized growth,[26],1.01
same,normalized growth,[27],0.967
same,normalized growth,[28],0.984
same,normalized growth,[29],0.994
same,normalized growth,[30],0.995
same,normalized growth,[31],1.01
same,normalized growth,[32],0.982
same,normalized growth,[33],1.02
same,normalized growth,[34],0.999
same,normalized growth,"S. cerevisiae deletion strains, locus YJR075W, strain HOC1, active compounds read low",1.01
same,normalized growth,[35],0.984
same,normalized growth,[36],0.993
same,normalized growth,[37],1.03
same,normalized growth,[38],1.03
same,normalized growth,[39],1.01
same,normalized growth,[40],0.982
same,normalized growth,[41],1.04
same,normalized growth,[42],1.02
same,normalized growth,[43],0.982
same,normalized growth,[44],1.04
same,normalized growth,[45],0.987
same,normalized growth,[46],1.02
same,normalized growth,"S. cerevisiae deletion strains, locus YLR342W, strain FKS1 (second series), active compounds read low",0.996
same,normalized growth,[47],0.984
same,normalized growth,[48],0.981
same,normalized growth,[49],1.02
same,normalized growth,[50],0.978
same,normalized growth,[51],0.985
same,normalized growth,[52],0.993
same,normalized growth,[53],0.98
same,normalized growth,[54],1.01
same,normalized growth,[55],0.976
same,normalized growth,[56],1.01
same,normalized growth,[57],1.01
same,normalized growth,[58],1.01
same,normalized growth,[59],1.01
same,normalized growth,[60],0.992
same,normalized growth,[61],0.98
same,normalized growth,[62],0.976
same,normalized growth,[63],0.981
same,normalized growth,"S. cerevisiae deletion strains, locus YNL322C, strain KRE1, active compounds read low",1.01
same,normalized growth,[64],0.978
same,normalized growth,"S. cerevisiae deletion strains, locus YOL006C, strain TOP1, active compounds read low",1.05
same,normalized growth,[65],1.37
same,normalized growth,[66],0.985
same,normalized growth,[67],1.02
same,normalized growth,[68],1.01
same,normalized growth,[69],0.979
same,normalized growth,[70],0.99
same,normalized growth,[71],0.969
same,normalized growth,[72],0.982
same,normalized growth,"S. cerevisiae deletion strains, locus YPL055C, strain LGE1, active compounds read low",1.01
same,normalized growth,"S. cerevisiae deletion strains, locus YPL241C, strain CIN2, active compounds read low",0.99
same,normalized growth,[73],0.98
same,normalized growth,[74],1
same,normalized growth,[75],0.988
same,normalized growth,[76],0.985
same,normalized growth,[77],0.986
same,normalized growth,[78],1.01
